# An excerpt weighted towards active compounds, which were near 6% of everything screened.
# Sfp inh: inhibitors of Bacillus subtilis Sfp phosphopantetheinyl transferase; Biochemical Sfp PPTase activity, qHTS; actives 3.5% (n = 310,000); Potency, µM, without a hit: largest response in the series, negative = inhibition, actives largely listed as inhibitors; AID 1490;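 also: the enzyme is Sfp with the accession as filed and its product quenches rhodamine fluorescence; 0% = enzyme reaction without inhibitor and -100% = no enzyme wells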
#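 Fluorescence-quenching assay with 15 nM Sfp, 5 uM rhodamine-CoA and 12.5 uM BHQ-2-labelled ybbR peptide in pH 7.6 Hepes/MgCl2 buffer. Enzyme was pre-incubated with compound for 15 min at room temperature. Rate was taken from the 30-min fluorescence change (525/598 nm).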
# Tau FP inhib: tau fibrillization inhibition (FP). K18 P301L tau heparin fibrillization, Alexa594 FP, 6 h. Potency, µM (top dose mostly 57.7 µM), inactives show top-dose activity, negative = inhibition, most hits filed as inhibitors. actives 0.39% (n = 280,000). AID 1468; also: nearly all actives have a fitted effect of over 55% in size
#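 Recombinant K18 P301L […], labeled with Alexa 594 at 0.24 uM over 15 uM unlabeled; heparin inducer 20 uM final; 37 C, 6 hr; FP endpoint.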
# Tau fluor cs: counter-screen for tau fibril formation inhibitors; tau K18 P301L Alexa594 fluorescence, heparin fibrillization; Potency, µM (titrated, usually from 57.7 µM), without a hit: at the top dose activity change, negative = decrease; actives 0.93% (n = 280,000); also: nearly all actives have a fitted effect of over 55% in size
#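 Human tau K18 P301L (15 uM unlabeled, 0.24 uM Alexa 594-labeled) in 100 mM sodium acetate pH 7 with 20 uM heparin, 6 hr at 37 C. ThT 30 uM added, 1 hr ambient; Alexa 594 FP and total fluorescence read at 555/632 nm.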
# VDR inh: inhibitors of human vitamin D receptor; actives 0.93% (n = 400,000); Potency, µM, without a hit: max response, negative = inhibition, hits mostly inhibitors; VDR-SRC2-3 peptide fluorescence polarization, 2 h
# Target sequence (P11473 whole entry, looked up): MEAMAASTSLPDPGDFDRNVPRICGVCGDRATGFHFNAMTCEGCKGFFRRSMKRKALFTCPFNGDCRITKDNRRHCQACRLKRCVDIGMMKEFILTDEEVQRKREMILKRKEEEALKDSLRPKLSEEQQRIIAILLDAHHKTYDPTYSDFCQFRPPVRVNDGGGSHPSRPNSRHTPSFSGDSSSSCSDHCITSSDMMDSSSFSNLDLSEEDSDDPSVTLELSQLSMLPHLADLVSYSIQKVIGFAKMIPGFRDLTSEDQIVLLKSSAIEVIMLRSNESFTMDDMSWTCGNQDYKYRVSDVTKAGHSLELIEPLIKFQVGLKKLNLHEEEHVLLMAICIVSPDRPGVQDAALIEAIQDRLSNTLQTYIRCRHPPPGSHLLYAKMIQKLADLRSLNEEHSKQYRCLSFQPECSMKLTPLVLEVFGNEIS
#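 Measured by FP: displacement of SRC2-3 coactivator peptide from VDR by library compounds, following a two-hour ambient incubation.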
# Tau fibril ThT: inhibitors of human tau fibril formation, thioflavin T binding. AID 1460. P10636. recombinant tau K18 P301L, heparin-induced fibrillization, ThT fluorescence. Potency, µM (series often up to 57.4 µM), inactives show top-dose activity, negative = inhibition, actives largely listed as inhibitors. actives 2.1% (n = 270,000); also: nearly all actives have a fitted effect of over 55% in size
#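 Using a mix of unlabeled (15 uM) and Alexa 594-labeled (0.24 uM) tau K18 P301L, heparin-triggered fibrillization over 6 hr at 37 C was scored by ThT fluorescence.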
# PLK1 PBD inh: inhibitors of human PLK1 polo-box domain binding; Potency, µM, without a hit: max response, negative = inhibition, most hits filed as inhibitors; actives 2.8% (n = 360,000); P53350; Plk1 PBD binding of FITC phosphopeptide, fluorescence polarization; also: series mostly up to about 57 µM; nearly all actives have a fitted effect of over 65% in size
# * marks the source's active call; other numbers are inactive results; ? = inconclusive; nt = no result given; [ ] = dose if it differs, or a comment. Calls follow the shape of the dose curve; as a rule, active = well fitted curve in the direction sought with a large enough effect; inconclusive = small, poorly fitted or top-dose-only effect, or another doubt; inactive = no such curve, though single readings can be large; an effect the other way counts as inactive or inconclusive. Unless noted, % is scaled to controls: 0 for no effect and ±100 for the full control effect; potency is read from the fitted curve at half-maximal effect.
SMILES,Sfp inh,Tau FP inhib,Tau fluor cs,VDR inh,Tau fibril ThT,PLK1 PBD inh
CCOc1ccc(C(=O)N(Cc2cc(OC)c(OC)c(OC)c2)c2ccccn2)cc1,nt,2.2%,-18.8%,5.1%,?,nt
COc1ccccc1N(CC(=O)N1CCN(Cc2ccccc2)CC1)S(=O)(=O)c1ccccc1,nt,nt,nt,nt,nt,4.2%
Nc1nc(Sc2c([N+](=O)[O-])cc(C(F)(F)F)cc2[N+](=O)[O-])n[nH]1,?,-3.8%,?,31.6µM*,?,2.38µM*
CC(=O)Nc1c2c3c(cccc3n(C)c1=O)C(=O)c1ccccc1-2,-24.4%,-2.9%,-0.7%,16.1%,-0.6%,-19.8%
CC(=O)c1cnc(-c2ccccn2)s1,-27.9%,3.3%,3.9%,-29.5%,-5.1%,21.2µM*
COc1cccc(NC(=O)NNC(=O)CCc2ccc(O)c(O)c2)c1,56.2µM*,nt,nt,2.8%,nt,-2.5%
CCSC1=C(C#N)C2(CCCC2)C(C#N)=C(N)N1,?,-1.1%,-5.6%,-27.6%,-0.3%,2.99µM*
C=CCn1c(C)cc(-c2csc(NC)n2)c1C,25.1µM*,3.8%,5.1%,11.8%,4.5%,-8.5%
COc1ccc(C)cc1-n1c(C)cc(C=O)c1C,12.6%,0.5%,-5.5%,10.8%,-3.8%,-2.7%
CC(=O)OC[C@@H]1O[C@@H](O/N=C2/C[C@@H](O)[C@@H](O)[C@@H]3[C@@H]4C(=O)N(C5CCCCC5)C(=O)[C@H]4CC[C@H]23)[C@H](OC(C)=O)[C@H](OC(C)=O)[C@@H]1OC(C)=O,-11.5%,5.0%[11.6 µM],-3.8%[11.6 µM],nt,-3.3%[11.5 µM],nt
Cc1cc(C)c(Nc2cc(S(=O)(=O)O)c(N)c3c2C(=O)c2ccccc2C3=O)c(C)c1,50.1µM*,20µM*,7.08µM*[quencher],?,7.94µM*,23.8µM*
CN(C)S(=O)(=O)c1cccc(NC(=O)c2cc(-c3cccs3)nn2-c2cccc(Cl)c2)c1,2.6%,-12.6%,-19.2%,-9.4%,1.2%,-3.2%
COC(=O)c1ccc(C(NC(=O)OCc2ccccc2)/C(=C/[C@@H](C)C(=O)N[C@@H](CO)Cc2ccccc2)c2cccnc2)cc1 (stereo not given in full),10.3%,4.3%,?,nt,-15.5%,nt
CCCS(=O)(=O)NC(=O)C1(C)CCN(C(=O)c2cccc(C(F)(F)F)c2)C1 (stereo not given),nt,nt,nt,nt,nt,-11.3%
CCOc1ccc(NC(=O)C2CCCN(S(=O)(=O)c3ccc(Br)s3)C2)cc1 (stereo not given),nt,?,?,-12.5%,-7.5%,nt
Cn1ccc2c(/C=C/c3ccc(F)cc3)cc3c(c21)C1CCC3O1 (stereo not given),nt,nt,nt,nt,nt,-6.1%
O=C(O)c1cc(-c2ccc(/C=N/Nc3ccc(Cl)cc3)o2)ccc1Cl,-21.5%,2.4%,11.2µM*[quencher],-29.2%,8.91µM*,29.9µM*
CCOc1ccccc1C1CC(=O)NC2=C1C(=O)CC(C)(C)C2 (stereo not given),14.1%,-0.7%,-6.9%,-2.0%,-17.6%,26.7µM*
O=c1c2cc(N3CCOCC3)ccc2[nH]c(=S)n1Cc1ccco1,7.94µM*,?,?,79.4µM*,?,?
Cc1ccc(/C=N/n2c(-c3ccco3)n[nH]c2=S)cc1,-16.8%,11.2%,-18.2%,-7.7%,-13.3%,?
CCOc1ccc(C(C)NC(=S)NC2CCCCC2)cc1OCC (stereo not given),14.6%,9.7%,-17.0%,-11.0%,-3.3%,1.0%
Cn1c(=O)n(Cc2ccccc2Cl)c2ccccc21,?,-5.3%,-1.6%,?,2.4%,16.8µM*
CC1(C)CCC[C@@](C)([C@H]2CC[C@]3(C)[C@@H]2[C@H](O)C[C@@H]2[C@@]4(C)CC[C@H](O)C(C)(C)[C@@H]4CC[C@]23C)O1,9.0%,nt,nt,8.8%,nt,nt
CCOC(=O)C1CCCN(C(=O)c2cc(F)ccc2C)CC1 (stereo not given),nt,nt,nt,nt,nt,-7.5%
Cc1ccc(C(O)(COC(=O)C(C)C)COC(=O)C(C)C)c(O)c1,79.4µM*,1.0%,-19.2%,-17.3%,?,-9.7%
COc1ccc(-c2cn3c(C)c(C(=O)N4CCCc5ccccc54)sc3n2)cc1,nt,nt,nt,-6.5%,nt,-3.6%
